Assay outcomes from PubChem.
aSyn 5UTR act: Activators via SNCA 5'UTR binding, MLPCN | actives 7.1% (n = 300,000) | activity score, % (tested at 7.5 µM), hits read low | alpha-synuclein 5'UTR reporter, activators screen; in the data active = activity score below about -60%
Of the large screens only hits and unclear results are named; the others gave an inactive call. The list is a sample of the results.

CCC(=O)Nc1ccc2c(c1)C(=O)c1ccccc1C2=O	aSyn 5UTR act -245
CCc1nnc(NC(=O)c2cc(C)oc2C)s1	aSyn 5UTR act -88.2
Cc1ccn2cc(CSc3ccccc3)nc2c1	aSyn 5UTR act -88
Cc1nc(C(F)(F)F)ccc1C(=O)Nc1ccc2ccccc2n1	aSyn 5UTR act -94
CCN1CCc2c(sc(NC(=O)c3ccc(S(=O)(=O)N4CCOCC4)cc3)c2C(=O)OC)C1	aSyn 5UTR act -71
O=C(O)CC1=C(Nc2ccccc2)C(=O)N(c2ccccc2)C1c1ccc(Br)cc1 (stereo not drawn)	aSyn 5UTR act -104
CCOC(=O)c1ccc(NC(=O)/C=C/c2cccs2)cc1	aSyn 5UTR act -251
S=C(NCc1ccccn1)Nc1ccccc1	aSyn 5UTR act -86
c1ccc2oc(-c3csc(NCC4CCCO4)n3)cc2c1 (stereo not drawn)	aSyn 5UTR act -110
CCSc1nnc(NC(=O)c2cccs2)s1	aSyn 5UTR act -137.5
CCn1nc(C(=O)OCC(=O)Nc2nc(-c3ccc(OC)cc3)cs2)c2ccccc2c1=O	aSyn 5UTR act -116
Cc1ccc(-c2nc3ccsc3c(=O)[nH]2)cc1	aSyn 5UTR act -137
O=C(N/N=C/c1ccc(-c2ccccc2[N+](=O)[O-])o1)[C@H]1C[C@@H]1c1ccccc1	aSyn 5UTR act -79
C/C(CC(=O)Nc1cc(C)ccn1)=N\NC(=O)C(=O)Nc1cccc(C)c1	aSyn 5UTR act -74.3
S=C(NCCc1ccccc1)NCc1cccs1	aSyn 5UTR act -74
CC(C)c1ccc(NC(=O)COc2ccccn2)cc1	aSyn 5UTR act -130
O=C(c1cccc(-c2nnc(-c3ccccc3)o2)c1)N1CCCCC1	aSyn 5UTR act -76
Cc1ccc(SCc2cc(=O)n3ccsc3n2)c(C)c1	aSyn 5UTR act -79
Cc1cc(C(=O)N/N=C/c2ccccc2Br)no1	aSyn 5UTR act -68
COc1ccc(NC(=S)c2ccc3ccccc3n2)cc1	aSyn 5UTR act -70
S=C(NNc1ccc2ccccc2c1)NC1CCCCC1	aSyn 5UTR act -217
CSc1nc2sc3c(c2c(=O)n1C)CCC(C)C3 (stereo not drawn)	aSyn 5UTR act -165
O=C(CCSc1ccc(Cl)cc1)N1CCOCC1	aSyn 5UTR act -69
CN1CCN(c2ccc(-c3ccc4ccccc4n3)cc2)CC1	none
Cc1ccc(C(=O)Nc2cccnc2)cc1Cl	aSyn 5UTR act -172
COCCCNC(=O)/C=C/c1ccc(Cl)cc1Cl	aSyn 5UTR act -84.6
COc1ccc2c(c1)CCc1c(C(=O)N3CCOCC3)noc1-2	aSyn 5UTR act -162
c1ccc2c(-c3csc(-c4ccncc4)n3)c[nH]c2c1	aSyn 5UTR act -141.3
COc1cc(C)ccc1OCc1cc(C(=O)N2CCN(C3CCCCC3)CC2)no1	aSyn 5UTR act -99
COc1cccc(NC(=O)C(=O)N2CCOCC2)c1	aSyn 5UTR act -173
COc1ccccc1/C=C/C(=O)NC(=S)Nc1ccccn1	aSyn 5UTR act -125.7
COc1ccc(C2CC(c3ccccc3OC(C)=O)=NN2C(C)=O)cc1 (stereo not drawn)	aSyn 5UTR act -79
C(=C\c1ccccc1)/CSc1ccccn1	aSyn 5UTR act -187
Cc1ccc(C(=O)/C=C/c2ccccc2[N+](=O)[O-])cc1	aSyn 5UTR act -173
O=C(Nc1nnc(CCN2CCOCC2)s1)c1ccccc1	aSyn 5UTR act -67
CCN(c1ccccc1)S(=O)(=O)c1ccc(C(=O)Nc2ccccn2)cc1	aSyn 5UTR act -76
COC(=O)c1sc(NC(=O)CSc2nnnn2C)nc1C	aSyn 5UTR act -73
CN(C)CCN(C(=O)/C=C/c1cccs1)c1nc2c(F)cc(F)cc2s1	none
COc1ccc(C(=O)NCCCc2ccccc2)cc1	aSyn 5UTR act -149
O=C(COC(=O)/C=C/c1cccs1)Nc1nc(-c2cccc(Br)c2)cs1	aSyn 5UTR act -79
COC1=C(Nc2ccc(OC)cc2)C(=O)c2ccccc2C1=O	aSyn 5UTR act -161
N/C(=N/OC(=O)c1ccccc1Cl)c1ncc([N+](=O)[O-])s1	aSyn 5UTR act -80
O=C(c1cnn2c1NC(c1ccco1)CC2C(F)(F)F)N1CCN(c2cccc(Cl)c2)CC1 (stereo not drawn)	aSyn 5UTR act -71
COC(=O)C1=C(Nc2ccccc2NC(=O)c2ccccc2C(=O)O)CSC1	aSyn 5UTR act -167
c1ccc2c(Oc3ccc4c(c3)OCO4)nncc2c1	aSyn 5UTR act -71.1
CC(=O)Nc1cccc(NC(=O)c2oc3ccccc3c2C)c1	aSyn 5UTR act -272
COc1cccc(C(=O)Nc2ccc(C3CC3(Cl)Cl)cc2)c1 (stereo not drawn)	aSyn 5UTR act -169
COc1ccc(-n2c(C)c(C)c3c(NCCCO)ncnc32)cc1	aSyn 5UTR act -80.6
O=C(NCCc1ccccc1)c1ccc(Cl)cc1[N+](=O)[O-]	aSyn 5UTR act -167
Cc1ccc(SCC(=O)c2ccc[nH]2)cc1	aSyn 5UTR act -126
Cn1cccc1C(=O)NNC(=O)COc1ccccc1F	aSyn 5UTR act -87
Cc1cc(Cl)ccc1NC(=O)C1COc2ccccc2O1 (stereo not drawn)	aSyn 5UTR act -85.5
N/C(=N\OC(=O)c1cccc(Br)c1)c1ccc(Br)cc1	aSyn 5UTR act -96
O=C(CCN1C(=O)c2cccc3cccc(c23)C1=O)N1CCOCC1	aSyn 5UTR act -102
CC(C)OC(=O)Cc1nc2sc(-c3ccccc3)cc2c(=O)[nH]1	aSyn 5UTR act -87
COc1ccc(Cl)cc1NC(=O)C1COc2ccccc2O1 (stereo not drawn)	aSyn 5UTR act -65.1
Cc1ccc(N2C(=O)[C@@H]3Cc4ccccc4CN3C2=O)cc1	aSyn 5UTR act -71
CCCc1nn(C)c(C(=O)Nc2cccc(C)c2)c1Cl	aSyn 5UTR act -123
O=C(Nc1ccncc1)c1ccc(-c2ccccc2)cc1	aSyn 5UTR act -127
Cc1ccc(/C=N/Nc2nc(Cl)c(Cl)cc2Cl)s1	aSyn 5UTR act -141.5
CCCCN(CC)C(=O)c1cc2cc3ccc(OC)cc3nc2o1	aSyn 5UTR act -111
COc1cccc2cc(C(=O)Nc3ccccc3C)/c(=N/O)oc12	aSyn 5UTR act -114
Cc1csc(NC(=O)c2ccc3c(c2)OCO3)n1	aSyn 5UTR act -81
COc1ccc(/C(C)=N/NC(=O)c2ccccc2N)cc1	aSyn 5UTR act -92
N/C(=N\OC(=O)c1ccc(F)cc1)c1cccc([N+](=O)[O-])c1	aSyn 5UTR act -110
Cc1ccc(-c2csc3nc(-c4ccncc4)[nH]c(=O)c23)cc1	aSyn 5UTR act -86
CCN(CC)c1ccc2cc(NC(=O)CCC(=O)O)c(=O)oc2c1	none
O=c1c2cccc(Cl)c2nc2n1Cc1ccccc1-2	aSyn 5UTR act -153.5
COc1ccc(Nc2ccc3c(c2)=NC2(CCCCC2)[N+]=3[O-])cc1	aSyn 5UTR act -87
Cc1ccccc1NC(=O)/C=C/c1ccc([N+](=O)[O-])s1	aSyn 5UTR act -80
O=c1c(=Nc2ccccc2O)c(=O)c2ccccc12	aSyn 5UTR act -112
O=C(NCC(=O)N1CCN(c2ccccc2O)CC1)c1cccs1	aSyn 5UTR act -63
Cc1cc(C)c2c(c1)/C(=N\N=c1\sc3ccccc3n1C)C(=O)N2	aSyn 5UTR act -107
O=C(NC(=S)N(CCc1ccccc1)CCc1ccccc1)c1ccco1	none
CCN1CCN(Cc2ccc(NC(=O)c3cc(NC(=O)c4cc(-c5ccc(OC)cc5)n[nH]4)cc(OC)c3)cc2C(F)(F)F)CC1	none
CCCC(=O)NC(c1ccc(C(C)C)cc1)c1ccc2cccnc2c1O (stereo not drawn)	none
COc1cc(C)ccc1OCc1cc(C(=O)NC(C)Cn2cncn2)no1 (stereo not drawn)	aSyn 5UTR act -155
CC1=NN(C(N)=S)C(=O)C1N=Nc1ccc(F)cc1 (stereo not drawn)	aSyn 5UTR act -88.9
CCCC(=O)c1ccc(-c2ccccc2)cc1	aSyn 5UTR act -70.1
COc1ccccc1/C=C/C(=O)Nc1ccc2c(c1)CCC2	aSyn 5UTR act -151
O=C(Cc1ccccc1)N/N=C/c1ccccc1OCc1ccc(Cl)cc1	aSyn 5UTR act -95
